# The supplement of paper PMC6555819
# System: RARb homodimer (NR concentration 270 nM)
# Assay: PBM binding z-score (relative to random genomic background probes); higher = stronger binding; sequences stand for … in GC…GCGATTGACAGCGTAGAATGAAGG
# Method in brief: (§1)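 Binding buffer was PBS pH 7.4 with 2% milk, 0.02% Triton X-100, 1 mM DTT, 0.2 mg/mL BSA and 0.4 mg/ml salmon testes DNA. In it, ligand-free nuclear receptor dimers were incubated 1 h on custom Agilent 4×180K protein-binding microarrays carrying double-stranded probes. Antibodies against each partner (one per run) detected binding, and z-scores were calculated against random background probes after regression normalization of scanned fluorescence.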
row,Sequence,PBM binding z-score
1,TCTCGGAGGACGCGAAAGGTCAGAGCTCGACATC,4.26
2,CAAACTAGGTCACATAGGTCAAAGTCCGTGCGTA,4.67
3,ATCGAAAGGTCGAGATGAGTATAGAGAAAGGGAA,1.97
4,TAGCCTAGGTCATGCGGGCTAGTATAGTGTCGGC,2.99
5,CCTACTGGCCCATTCAGAGGTCATTGATCATATG,3.64
6,CATACAGGGTGAGCTAGGCCAGAGTAGGGACGGC,0.342
7,AGAACGAGGGCACGCTGAATTGATAGCAGAGTAG,0.888
8,CCTCAGAGGACAACAGGAGGTCAGAGCTGCCAGA,3.94
9,CAGCCTAGGGCAGGGCCAGTATAGGAGGAACGTT,0.0483
10,TCATATAGGTAAAAGCTAGGTGAAAGTCCGATCT,0.265
11,CGGCCAAGGTCAGAGAGGTCAGTGAATGCCGAGT,5.45
12,GCTTACGGGTCAAGGGTTATAGCATGAATAGAAT,3.07
13,TCTCAGAGGACACGAAGGTCAGAGCTTTCCAGAG,3.88
14,TCGAGTAGGTTACCAATGGGGCCTTCAGCTTTCT,0.0421
15,ATACCAAGATGATCGTGAGGTCGTTGATACTAAC,1.17
16,CCTTACGGGTCACTCCTGGTTATAGCATCGGAGT,2.89
17,GCTGCTAGGTCAGGTTCGTCAGCTAACGGGTACG,2.25
18,TCTGCCAGGTCAACGATGGTCAGCTAATCTGCTA,3.43

# System: RARg:RXRa (NR concentration 270 nM, RXRa partner concentration 90 nM)
# Assay: as above
# Method in brief: as §1
row,Sequence,PBM binding z-score
1,ATATGTAGGTTAGATGGGGTCATTCAGACTAGGC,4.06
2,AATACAGGGTCTCTAGGCCAGAGTAGGTACGAAT,0.0798
3,AGTCAAAGATCAGGACGAGGTAACGTAAAGCACG,0.544
4,GATTGTAGATCAAGGTTAAGAAAGACTAAGCTAA,0.14
5,TCTATTAGTTGAAGGGCAAGCGACGAGTCCGTTT,0.558
6,CCTTACGGCTCACTCCAGGTTATAGCATCGGAGT,-0.122
7,CGTCCAGGGTCATAGGAGGTCAGTGAAGACAGAT,6.27
8,CCTTACGGGTCACTGACAGGTTACAGCATTTGGA,6.18
9,TAGCCTAGGTCATTGGGCCAGTTTAGTACGCATC,3.74
10,ATATGGAGGTTACATCCGGGTCATTCAGGCTATG,4.87
11,AGTCAGAGTTCAGGACGAGGTAACGTAAAGCACG,4.62
12,CAAACTAGGTAACAGAGGTCAAAGTCCGTGCGTA,5.28
13,GTACCAAGGTGAATAGGTCGTAGATGAGTAGGCG,2.94
14,CCTACTGGGCCAAGGTGATTGATCAGTCAAAGCA,-0.199
15,ATATGTAGGTTAGCTGGGGTCACTCAGACTAGGC,4.29
16,AATACAGCGTCACTAGGCCAGAGTAGGTACGAAT,-0.145
17,CCTAGCAGGCCAATCTGGGTCACTCCAGGCTTGA,0.98
18,GCATATAGGTAATACAAAGTGAAAGTCCGATTGT,0.129
19,AGAATGAGGTTATACGCAGATCAGGGAAGAAAGT,1.67
20,CCAGACAGGTGAGAAGGAAACTCAGCCTCGATTA,0.209

row,Sequence,PBM binding z-score
1,GCAGACAGCTGAAACGCAGGTAACTCAGGGTGGC,-0.584
2,CGTCCAAGGTGATAGGAGGTCAGTGAAGACAGAT,2.56
3,TCTCGGAGGACGCGAAAGGTCAGAGCTCGACATC,4.31
4,CAAACTAGGTCACATAGGTCAAAGTCCGTGCGTA,5.93
5,ATCGAAAGGTCGAGATGAGTATAGAGAAAGGGAA,3.79
6,TAGCCTAGGTCATGCGGGCTAGTATAGTGTCGGC,3.77
7,CCTACTGGCCCATTCAGAGGTCATTGATCATATG,2.97
8,CATACAGGGTGAGCTAGGCCAGAGTAGGGACGGC,0.54
9,AGAACGAGGGCACGCTGAATTGATAGCAGAGTAG,1.78
10,CCTCAGAGGACAACAGGAGGTCAGAGCTGCCAGA,4.09
11,CAGCCTAGGGCAGGGCCAGTATAGGAGGAACGTT,-0.0952
12,TCATATAGGTAAAAGCTAGGTGAAAGTCCGATCT,0.433
13,CGGCCAAGGTCAGAGAGGTCAGTGAATGCCGAGT,6.22
14,GCTTACGGGTCAAGGGTTATAGCATGAATAGAAT,5.54
15,TCTCAGAGGACACGAAGGTCAGAGCTTTCCAGAG,3.73
16,TCGAGTAGGTTACCAATGGGGCCTTCAGCTTTCT,0.0942
17,ATACCAAGATGATCGTGAGGTCGTTGATACTAAC,0.596
18,CCTTACGGGTCACTCCTGGTTATAGCATCGGAGT,4.05
19,GCTGCTAGGTCAGGTTCGTCAGCTAACGGGTACG,2.25
20,TCTGCCAGGTCAACGATGGTCAGCTAATCTGCTA,4.4

# System: RARg homodimer (NR concentration 270 nM)
# Assay: as above
# Method in brief: as §1
row,Sequence,PBM binding z-score
1,ATATGTAGGTTAGATGGGGTCATTCAGACTAGGC,2.93
2,AATACAGGGTCTCTAGGCCAGAGTAGGTACGAAT,0.292
3,AGTCAAAGATCAGGACGAGGTAACGTAAAGCACG,0.425
4,GATTGTAGATCAAGGTTAAGAAAGACTAAGCTAA,0.339
5,TCTATTAGTTGAAGGGCAAGCGACGAGTCCGTTT,0.708
6,CCTTACGGCTCACTCCAGGTTATAGCATCGGAGT,0.148
7,CGTCCAGGGTCATAGGAGGTCAGTGAAGACAGAT,6.23
8,CCTTACGGGTCACTGACAGGTTACAGCATTTGGA,4.87
9,TAGCCTAGGTCATTGGGCCAGTTTAGTACGCATC,3.68
10,ATATGGAGGTTACATCCGGGTCATTCAGGCTATG,2.66
11,AGTCAGAGTTCAGGACGAGGTAACGTAAAGCACG,4.28
12,CAAACTAGGTAACAGAGGTCAAAGTCCGTGCGTA,4.28
13,GTACCAAGGTGAATAGGTCGTAGATGAGTAGGCG,1.61
14,CCTACTGGGCCAAGGTGATTGATCAGTCAAAGCA,-0.0733
15,ATATGTAGGTTAGCTGGGGTCACTCAGACTAGGC,3.51
16,AATACAGCGTCACTAGGCCAGAGTAGGTACGAAT,0.173
17,CCTAGCAGGCCAATCTGGGTCACTCCAGGCTTGA,1.01
18,GCATATAGGTAATACAAAGTGAAAGTCCGATTGT,0.264
19,AGAATGAGGTTATACGCAGATCAGGGAAGAAAGT,0.985
20,CCAGACAGGTGAGAAGGAAACTCAGCCTCGATTA,0.469

row,Sequence,PBM binding z-score
1,GCAGACAGCTGAAACGCAGGTAACTCAGGGTGGC,-0.685
2,CGTCCAAGGTGATAGGAGGTCAGTGAAGACAGAT,2.86
3,TCTCGGAGGACGCGAAAGGTCAGAGCTCGACATC,4.12
4,CAAACTAGGTCACATAGGTCAAAGTCCGTGCGTA,6.3
5,ATCGAAAGGTCGAGATGAGTATAGAGAAAGGGAA,3.54
6,TAGCCTAGGTCATGCGGGCTAGTATAGTGTCGGC,3.75
7,CCTACTGGCCCATTCAGAGGTCATTGATCATATG,2.56
8,CATACAGGGTGAGCTAGGCCAGAGTAGGGACGGC,0.662
9,AGAACGAGGGCACGCTGAATTGATAGCAGAGTAG,2.36
10,CCTCAGAGGACAACAGGAGGTCAGAGCTGCCAGA,4.83
11,CAGCCTAGGGCAGGGCCAGTATAGGAGGAACGTT,0.654
12,TCATATAGGTAAAAGCTAGGTGAAAGTCCGATCT,0.218
13,CGGCCAAGGTCAGAGAGGTCAGTGAATGCCGAGT,7.62
14,GCTTACGGGTCAAGGGTTATAGCATGAATAGAAT,4.39
15,TCTCAGAGGACACGAAGGTCAGAGCTTTCCAGAG,4.66
16,TCGAGTAGGTTACCAATGGGGCCTTCAGCTTTCT,-0.234
17,ATACCAAGATGATCGTGAGGTCGTTGATACTAAC,0.434
18,CCTTACGGGTCACTCCTGGTTATAGCATCGGAGT,4
19,GCTGCTAGGTCAGGTTCGTCAGCTAACGGGTACG,3.35
20,TCTGCCAGGTCAACGATGGTCAGCTAATCTGCTA,5.08
